# According to a collection of fitness landscapes (doi:10.1016/j.celrep.2020.107928):
# Whole data set: some 81,000 sequences, median “one-hybrid fitness for binding parS DNA” near -0.17, cut for the highest 2% near 0.51. What follows is part of a selection rich in the highest values, with near analogues and random picks from the rest.
# B1: Caulobacter ParB omega fusion; a variant is named by its letters at X, in order, B8GW30 (parent)
# chain: MESVVVGEPGMSEGRRGLGRGLSALLGEVDAAPAQAPGEQLGGSREAPIEILQRNPDQPRRTFREEDLEDLSNSIREKGVLQPILVRPSPDTAGEYQIVAGERAWRAAQRAGLKTVPIMVRELDDLAVLEIGIIENVQRADLNVLEEALSYKVLMEKFERTQENIAQTIGKSXSHVANXMRLLXLPDEVQSYLVSGELTAXHARAIAAAADPVALAKQIIEGGLSVRETEALARKAPNLSAGKSKGGRPPRVKDTDTQALESDLSSVLGLDVSIDHRGSTGTLTITYATLEQLDDLCNRLTRGI
# Variants of: B1
# Assay: one-hybrid fitness for binding parS DNA (scaled: cognate 1, non-cognate 0); higher = stronger binding
# Conditions: with parS DNA site
# Outline: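 Pre- and post-selection plasmids were Illumina-sequenced, three replicate libraries were pooled, and any variant with under 10 reads was removed. The libraries were Caulobacter ParB with four specificity codons randomised, selected in E. coli USO through a HIS3 reporter whose site is 19 bp from the promoter. Cells grew 48 hours at 37°C on M9 without histidine, with 0.1 mM IPTG and 5 mM 3-AT. Fitness is the log change in variant-to-wild-type read ratio, rescaled against cognate and non-cognate.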
row,Variant,one-hybrid fitness for binding parS DNA
1,SLFE,≤ 0.2
2,WPSR,≤ 0.2
3,QMHP,≤ 0.2
4,VYQY,≤ 0.2
5,SHPH,≤ 0.2
6,RWIT,0.387
7,RWDT,0.512
8,RWNY,0.339
9,RWAT,0.614
10,RWFT,0.497
11,RWRT,0.722
12,RWNT,0.682
13,RWET,0.437
14,RWAR,≤ 0.2
15,RWNQ,≤ 0.2
16,PRFH,≤ 0.2
17,HAWM,≤ 0.2
18,IKVG,≤ 0.2
19,EEHS,≤ 0.2
20,NPMG,≤ 0.2
21,CKHA,≤ 0.2
22,GRFC,≤ 0.2
23,PTDC,≤ 0.2
24,AWVV,≤ 0.2
25,DFLV,≤ 0.2
26,TRVH,≤ 0.2

row,Variant,one-hybrid fitness for binding parS DNA
1,KVCE,≤ 0.2
2,NTDV,≤ 0.2
3,SNDS,≤ 0.2
4,RWPT,0.284
5,RWGT,0.548
6,RWHT,0.655
7,RWYT,0.596
8,RWWT,0.507
9,RWCF,≤ 0.2
10,RWCY,≤ 0.2
11,RWCT,0.611
12,PDGT,≤ 0.2
13,PKSV,≤ 0.2
14,QRHM,≤ 0.2
15,THKG,≤ 0.2
16,MWHG,≤ 0.2
17,YDRG,≤ 0.2
18,TVTH,≤ 0.2
19,GSYT,≤ 0.2
20,MYQT,≤ 0.2
21,GLVV,≤ 0.2
22,RWSD,≤ 0.2
23,RWQN,0.264
24,RWKQ,≤ 0.2
25,RWSN,0.318
26,RWKT,0.811

row,Variant,one-hybrid fitness for binding parS DNA
1,RWQT,0.618
2,RWQD,≤ 0.2
3,RWVT,0.43
4,RWLT,0.556
5,RWST,0.665
6,THYN,≤ 0.2
7,TFIW,≤ 0.2
8,SPRC,≤ 0.2
9,DYFS,≤ 0.2
10,HAPN,≤ 0.2
11,RKAW,≤ 0.2
12,FTYI,≤ 0.2
13,RVVV,≤ 0.2
14,SIHC,≤ 0.2
15,LMAG,≤ 0.2
16,QCAE,≤ 0.2
17,RLFH,0.258
18,RLFP,≤ 0.2
19,RLAR,≤ 0.2
20,RLAC,0.995
21,RLFC,0.948
22,RLAM,0.342
23,FKTR,≤ 0.2
24,LCPN,≤ 0.2
25,GYEP,≤ 0.2
26,NANA,≤ 0.2

row,Variant,one-hybrid fitness for binding parS DNA
1,RACA,0.609
2,DACA,≤ 0.2
3,RADA,0.563
4,RANA,0.595
5,RAIA,0.461
6,RAPA,0.231
7,RAYA,0.602
8,FRDR,≤ 0.2
9,TQKT,≤ 0.2
10,WTHY,≤ 0.2
11,REHK,≤ 0.2
12,GALF,≤ 0.2
13,VMFV,≤ 0.2
14,LLFI,≤ 0.2
15,RARA,0.658
16,DARA,≤ 0.2
17,NAQA,≤ 0.2
18,NARA,≤ 0.2
19,RAQA,0.548
20,PICM,≤ 0.2
21,LVHY,≤ 0.2
22,WEWS,≤ 0.2
23,SNSE,≤ 0.2
24,RTNS,0.874
25,RTNN,0.424
26,RTDH,≤ 0.2

row,Variant,one-hybrid fitness for binding parS DNA
1,RTDN,0.404
2,RTDS,0.989
3,RTND,≤ 0.2
4,FLHS,≤ 0.2
5,LGVG,≤ 0.2
6,ALYT,≤ 0.2
7,QTLN,≤ 0.2
8,DVLN,≤ 0.2
9,TSTW,≤ 0.2
10,EGNL,≤ 0.2
11,RQNN,0.435
12,RQDQ,≤ 0.2
13,RQDC,0.863
14,RQDK,≤ 0.2
15,RQNC,0.947
16,RQND,0.221
17,AQKR,≤ 0.2
18,ICTY,≤ 0.2
19,TAVI,≤ 0.2
20,FVPC,≤ 0.2
21,LNCS,≤ 0.2
22,RVFA,0.611
23,DVAA,≤ 0.2
24,RVAA,0.582
25,NVAA,≤ 0.2
26,ELAG,≤ 0.2

row,Variant,one-hybrid fitness for binding parS DNA
1,GGPT,≤ 0.2
2,CRIG,≤ 0.2
3,ILFC,≤ 0.2
4,DQVG,≤ 0.2
5,LIPT,≤ 0.2
6,RQPS,0.535
7,RQIY,0.256
8,RQIP,≤ 0.2
9,RQPT,0.387
10,RQPC,0.426
11,RQPN,≤ 0.2
12,RQID,≤ 0.2
13,RQIC,0.735
14,RQIR,≤ 0.2
15,RQIT,0.647
16,RQPP,≤ 0.2
17,RQIS,0.87
18,PHRE,≤ 0.2
19,KTEC,≤ 0.2
20,QHGS,≤ 0.2
21,NLTC,≤ 0.2
22,VSIA,≤ 0.2
23,TPVW,≤ 0.2
24,SHLF,≤ 0.2
25,STKF,≤ 0.2
26,TPQT,≤ 0.2

row,Variant,one-hybrid fitness for binding parS DNA
1,VRSR,≤ 0.2
2,VFSG,≤ 0.2
3,HISS,≤ 0.2
4,ADIG,≤ 0.2
5,PGTC,≤ 0.2
6,LVVH,≤ 0.2
7,HWLK,≤ 0.2
8,MKPK,≤ 0.2
9,SPFG,≤ 0.2
10,RLNT,0.908
11,RLDM,0.299
12,RLDT,0.806
13,RLNN,0.455
14,RLNP,≤ 0.2
15,RLDR,≤ 0.2
16,HMTH,≤ 0.2
17,YIMG,≤ 0.2
18,ADTW,≤ 0.2
19,VKGM,≤ 0.2
20,WSTL,≤ 0.2
21,RAVT,0.77
22,RAKN,0.462
23,RAKD,≤ 0.2
24,RAVQ,0.23
25,RAVK,≤ 0.2
26,RAKT,0.824

row,Variant,one-hybrid fitness for binding parS DNA
1,RMYE,≤ 0.2
2,FKCS,≤ 0.2
3,AGFC,≤ 0.2
4,RTFS,1.03
5,RTAD,≤ 0.2
6,RTAS,0.968
7,RTFP,≤ 0.2
8,RTFH,0.246
9,RTAP,≤ 0.2
10,LFRV,≤ 0.2
11,GSFC,≤ 0.2
12,RVWI,≤ 0.2
13,RWVY,≤ 0.2
14,RWVP,≤ 0.2
15,RWKS,0.961
16,RWVN,≤ 0.2
17,RWKH,0.228
18,RWYY,0.248
19,RWKP,≤ 0.2
20,RWKY,0.565
21,RWVS,0.616
